Sampled rows, rich in hits. Any-hit rate of the full collection: about 19%.
KB-3-1 tox: KB-3-1 parental cell cytotoxicity; KB-3-1 viability, CellTiter-Glo ATP luminescence, 72 h; Potency, µM (highest dose often 46.1 µM), usual class: cytotoxic; hit rate 1.4% among 400,000; AID 1347075; further: nearly all actives have a fitted effect of over 60% in size
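72 h, 37 °C compound treatment of KB-3-1 parental cells; CellTiter-Glo added, 10 min, luminescence read. Data corrected against DMSO-only plates and normalized before curve fitting.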
TDP1 cell noCPT: qHTS for Inhibitors of human tyrosyl-DNA phosphodiesterase 1 (TDP1): qHTS in cells in absence of CPT. hit rate 15% among 420,000. DT40 Tdp1-/- hTDP1 cells, no CPT, ATP luminescence, 48 h. Potency, µM (highest dose often 46.2 µM), for the others: at the top dose activity change, negative = growth inhibition, most hits filed as inhibitors. AID 686978, 2013; further: nearly all actives have a fitted effect of over 55% in size
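Chicken DT40 Tdp1-/- cells stably complemented with human TDP1 were seeded at 400 cells/well with DMSO in place of 20 nM camptothecin. After compound pinning, cells grew at least 48 hr at 37 °C; viability read by CellTiter-Glo luminescence.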
DT40 TDP1 CPT: DT40-hTDP1 cell growth loss with CPT | Potency, µM (top dose mostly 46.2 µM), inactives show top-dose activity change, negative = growth inhibition, hits mostly inhibitors | hit rate 12% among 420,000 | chicken DT40 Tdp1-/-;hTDP1 cells + 20 nM CPT, ATP luminescence, 48 h; further: nearly all actives have a fitted effect of over 55% in size
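Cell growth measured by CellTiter-Glo luminescence after a minimum 48 h, 37 C compound exposure with 20 nM CPT in Tdp1-knockout DT40 cells stably expressing hTDP1, seeded 400/well; qHTS titration format.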
HT1080 IDH1KD tx: HT-1080 IDH1 knockdown cell toxicity (counter line). HT-1080 IDH1 knockdown viability, ATP luminescence, 48 h. Potency, µM (titrated, usually from 46.1 µM), without a hit: at the top dose activity, negative = toxicity, actives largely listed as cytotoxic. hit rate 2% among 360,000;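 further: 0% = DMSO wells and -100% = cell-free medium wells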
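Luminescent ATP read-out (CellTiter-Glo, 10 min at room temperature) after 48 h compound exposure at 37 °C gave viability of IDH1-knockdown HT-1080 cells. Activity was normalised to DMSO and cell-free wells, then fitted as concentration-response curves.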
KB-V1 cytotox: kills drug-selected multidrug resistant KB-V1 cells; KB-V1 MDR cells viability, CellTiter-Glo, 72 h; Potency, µM (titrated, usually from 46.1 µM), most hits filed as cytotoxic; hit rate 3.4% among 400,000; further: nearly all actives have a fitted effect of over 60% in size
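Compound-treated KB-V1 multidrug-resistant cells, 72 h, 37 degrees C; viability by CellTiter-Glo. Fitted qHTS curves give the values.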
HT1080NT lethal: kills 2HG-producing HT-1080-NT fibrosarcoma cells | hit rate 1.6% among 360,000 | HT-1080-NT fibrosarcoma viability, CellTiter-Glo ATP luminescence, 48 h | Potency, µM (top dose mostly 46.1 µM), without a hit: top-dose activity, negative = less viability, actives largely listed as cytotoxic;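 further: NT is the 2HG producing partner of a matched IDH1 knockdown line; 0% = DMSO-treated cells and -100% = media-only wells without cells; nearly all actives have a fitted effect of over 55% in size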
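750 cells/well, RPMI + 5% FBS; 2 h settle, compound pin-transfer, 48 h at 37 degrees C. CellTiter-Glo 10 min RT, luminescence. Normalized to DMSO and media-only wells.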
The depositor's hits bear a star; i = inactive; ? = inconclusive; / = no result given. The call rests on the fitted dose curve; in most records, active means well fitted curve in the direction sought with a large enough effect; inconclusive means small, poorly fitted or top-dose-only effect, or another doubt; inactive means no such curve, though single readings can be large; an effect the other way counts as inactive or inconclusive. Unless noted, on the % scale 0 is the no-effect control and ±100 the full control effect; potency means the concentration at half of the fitted maximal effect.

SMILES	KB-3-1 tox	TDP1 cell noCPT	DT40 TDP1 CPT	HT1080 IDH1KD tx	KB-V1 cytotox	HT1080NT lethal
CCCn1cc(S(=O)(=O)c2ccccc2)c(=O)c2cc(F)c(N3CCCC(C)C3)cc21 (stereo not given)	i	?	?	/	i	/
O=C(O)c1ccccc1C(=O)NCC(O)COCC1CC=CCC1 (stereo not given)	i	-30%	-1%	3%	i	3%
CN(CC(=O)Nc1cccc(F)c1)C(=O)c1ccccc1CCc1ccccc1	i	21µM*	15µM*	-16%	?	-22%
COc1ccc(-c2cc3ccc(O)c(CN4CCCCC4C)c3oc2=O)cc1OC (stereo not given)	i	0%	?	/	?	/
COc1ccc(Cn2ccc3nc(C)c(C(=O)NCc4ccc(OC)cc4OC)cc3c2=O)cc1	i	-29%	-27%	/	i	/
Cc1cc(NC(=O)C(C)Sc2nc(-c3ccccc3)cc(=O)[nH]2)no1 (stereo not given)	i	-26%	-13%	-1%	i	2%
COc1ccc(NC(=O)COc2cccc3c2CCN(Cc2cccnc2)C3=O)c(OC)c1	i	10µM*	12µM*	-16%	5.2µM*	-6%
COC(=O)C1=NN(C(=O)c2ccccc2)C(O)(c2ccc([N+](=O)[O-])cc2)C1 (stereo not given)	i	-7%	5%	14%	i	18%
Cc1cccc(NS(=O)(=O)c2ccc3c(c2)CC(C)N3C(=O)C2CCC2)c1C (stereo not given)	23µM*	18µM*	?	/	?	/
Cc1ccc(-c2nc3ncccc3o2)cc1NC(=O)c1ccc([N+](=O)[O-])o1	?	16µM*	15µM*	?	18µM*	?
CCOC(=O)c1[nH]c(C)c(C(=O)NCCc2ccccc2)c1C	i	-12%	-14%	/	i	/
N#Cc1cc(-c2ccccc2)nc(N2CCNCC2)n1	?	?	-5%	0%	i	0%
CCCN(CCC)C(=O)CC(c1ccccc1)c1ccc(C)cc1O (stereo not given)	i	-22%	?	?	7.3µM*	-3%
CC(C)c1nc2c(c(=O)c3ccccc3n2C)c(=O)n1CCc1ccccc1	i	9.2µM*	?	0%	?	-6%
O=c1cc(Nc2ccc3c(c2)OCO3)[nH]c(=O)n1-c1ccc(Br)cc1	i	23µM*	?	35µM*	?	?
Cc1nc(NCc2ccccc2)[nH]c(=O)c1CCC(C)C	i	?	?	-21%	?	7%
COc1cc(CN2CCN(C(O)(c3ccccc3)c3ccccc3)CC2)cc(OC)c1OC	i	15µM*	?	-11%	i	-6%
CC(=O)Nc1cccc(-n2nnc(SCC(=O)c3ccccc3)n2)c1	i	?	-13%	-1%	i	0%
COc1ccc2ncc3c(-c4ccccc4)nn(-c4ccc(C)c(C)c4)c3c2c1	i	9.2µM*	12µM*	/	i	/
COc1ccc(C2=Nc3ccccc3NC(c3cccs3)=N2)cc1	i	?	?	/	i	/
CC(/C=C/c1ccco1)=N/NC(=O)c1ccccc1Cl	i	16µM*	23µM*	-9%	i	-9%
CCn1c(=O)c(C(=O)Nc2ccccc2)c(O)c2ccccc21	i	?	?	0%	i	-2%
Cc1c(-c2ccccc2)oc2c(C(=O)N3CCN(c4ccc([N+](=O)[O-])cc4)CC3)cccc2c1=O	i	21µM*	16µM*	1%	?	-1%
O=S(=O)(c1ccc2ccccc2c1)N1CCc2ccccc21	i	?	?	-10%	i	-15%
COc1ccc(-n2nc(C(=O)N3CCN(c4cccc(C)c4C)CC3)c3c4ccccc4n(C)c3c2=O)cc1	i	-9%	-17%	/	i	/
SMILES	KB-3-1 tox	TDP1 cell noCPT	DT40 TDP1 CPT	HT1080 IDH1KD tx	KB-V1 cytotox	HT1080NT lethal
CCCCOc1ccc(CNC(=O)CCCN2C(=O)CSc3c2c(C)nn3-c2ccccc2)cc1	i	13µM*	18µM*	/	i	/
O=C(Nc1cccn(Cc2c(Cl)cccc2Cl)c1=O)c1c(Cl)cccc1Cl	21µM*	?	?	-9%	3.7µM*	-8%
CC(=O)c1ccc(NC(=S)NC(=O)/C=C/c2ccc(F)cc2)cc1	i	?	-5%	18%	i	10%
COCCNc1nc(Oc2cccc(F)c2)c2sccc2n1	i	?	-35%	-18%	i	-13%
CCOC(=O)c1ccccc1NC(=O)c1ccc(Cl)c(S(=O)(=O)N2CCOCC2)c1	i	16µM*	?	16%	7.3µM*	10%
COc1ccc(/C=C/C(=O)OCC(=O)c2ccccc2F)cc1	i	?	-26%	16%	i	14%
CCC1Sc2ccc(S(=O)(=O)N3CCN(c4ccccc4)CC3)cc2NC1=O (stereo not given)	i	?	15µM*	5%	i	9%
COc1c(C)cc(Br)cc1C(=O)Nc1ccc(C)cc1[N+](=O)[O-]	i	13µM*	?	-2%	i	6%
CCCCOc1ccc(C2=CSC3=NCCN23)cc1[N+](=O)[O-]	i	29µM*	?	-9%	i	-1%
CC(C)(C)OC(=O)N1CCC(c2c(C(=O)N3CCCCC3)cnn2-c2ccc(F)cc2)CC1	i	?	0%	/	i	/
CCC(C)Nc1nc(-c2ccc3c(c2)NC(=O)CO3)cs1 (stereo not given)	i	?	23µM*	-11%	i	-4%
CCCCCn1c(=O)[nH]c2cc(C(=O)N3CCN(c4cccc(C)c4)C(C)C3)ccc2c1=O (stereo not given)	?	9.2µM*	21µM*	/	i	/
COc1ccccc1N1CCN(C(=O)c2oc3ccccc3c2N)CC1	i	?	?	/	i	/

Screening data: PubChem BioAssay, National Center for Advancing Translational Sciences (NCATS)
